{"source": "the OligoGym collection", "data": [{"molecular_target": "CD27", "experiment": "pooled miR-30 sensor sort-seq; sequence = guide strand", "settings": "shRNA", "values": [{"sequence": "TCACACTGAGCAGCCTTTCTAT", "sensor-assay potency score (higher = more potent)": -1.13}, {"sequence": "AAGGATGCGAATAAAATCGGAG", "sensor-assay potency score (higher = more potent)": -0.423}, {"sequence": "ATCTATATTTCCTTCGTTGATG", "sensor-assay potency score (higher = more potent)": -1.32}, {"sequence": "TATATTTCCTTCGTTGATGGAG", "sensor-assay potency score (higher = more potent)": -0.211}, {"sequence": "TCTATGCTGGTCACAGTCCTTC", "sensor-assay potency score (higher = more potent)": -0.827}, {"sequence": "TTTTCGGTAATCCTCCTGGATG", "sensor-assay potency score (higher = more potent)": -1.32}]}, {"molecular_target": "CD300E", "experiment": "pooled miR-30 sensor sort-seq; sequence = guide strand", "settings": "shRNA", "values": [{"sequence": "TTGTACATGCTCTCATACTGAC", "sensor-assay potency score (higher = more potent)": -0.406}, {"sequence": "TTGGGGTTGTAATTGCTGGGGA", "sensor-assay potency score (higher = more potent)": -0.0469}, {"sequence": "TTTGGGTCAACACCTCCCCGGT", "sensor-assay potency score (higher = more potent)": -1.29}, {"sequence": "TTGGTCTCCACAATGCTCTCAC", "sensor-assay potency score (higher = more potent)": 0.408}, {"sequence": "ACTGTCTGAATTTTGCACCAGT", "sensor-assay potency score (higher = more potent)": -0.28}, {"sequence": "ATCATCTTCATTGAGGTTCTGC", "sensor-assay potency score (higher = more potent)": 0.407}, {"sequence": "TTTTGGGTCAACACCTCCCCGG", "sensor-assay potency score (higher = more potent)": -0.887}, {"sequence": "ATACTGACACCACACTGTCAGA", "sensor-assay potency score (higher = more potent)": -1.71}, {"sequence": "TCACATGACGTGTCGTACTGTC", "sensor-assay potency score (higher = more potent)": 0.205}, {"sequence": "TGGTCTCTGATGGACACGCGGC", "sensor-assay potency score (higher = more potent)": -1.67}, {"sequence": "ATGACGTGTCGTACTGTCCTCG", "sensor-assay potency score (higher = more potent)": -0.632}, {"sequence": "TGAATTTTGGGTCAACACCTCC", "sensor-assay potency score (higher = more potent)": -1.03}]}]}
